Source: PubChem BioAssay AID977607 (Broad Institute, 2014)
Hit rate of the full screen: of about 1,500 compounds, about 460 (31%) were called active. Not shown: some 1% with an inconclusive outcome.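 The calls were made as follows: active = curve reaches 40% activation over neutral controls at an AC40 no higher than the top valid tested concentration; inconclusive = no clear call, values can overlap the other calls; inactive = signal moving opposite to the expected increase, and the rest.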 Only a sample is shown. Potency and affinity values are given separately.

Assay: activators of glucose-dependent insulin secretion, dose response, cell-based, INS-1E, Gaussia luciferase, luminescence, cherry-pick, set 2 (AID 977607);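 also: 0% = median of the plate neutral control wells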
Settings: INS-1E GLuc insulin secretion reporter, 2-3 h, hits give high values; at 35 µM, 100% = signal doubled over neutral wells unless noted

Max activation, inactive:
C=CCc1ccccc1Oc1cc(OC)nc(N)n1 -22% [at 1.2 µM, 100% = signal doubled over neutral wells]
COc1ccc(CCNC(=O)C(=O)c2c(C)n(C)c3ccccc23)cc1OC -13.8% [at 1.2 µM, 100% = signal doubled over neutral wells]
COc1ccc(OCCCCN(C)Cc2ccccc2)cc1 -18.5% [at 1.2 µM, 100% = signal doubled over neutral wells]
CCC(C)c1ccccc1OCCn1ccnc1 (configuration not stated) 16.6% [at 0.005 µM, 100% = signal doubled over neutral wells]
O=C(N/N=C/c1ccc2c(c1)OCO2)c1ccc(Cl)cc1Cl -37.2%
CCC(=O)Nc1sc(Cc2ccc3c(c2)OCO3)c(C)c1C(N)=O -24.2% [at 0.0016 µM, 100% = signal doubled over neutral wells]
O=C(Nc1ccc(F)cc1)c1cccnc1Oc1ccccc1 21.8%
CC(C)CCN1CC(O)=C(c2nc(-c3ccc(Cl)cc3)cs2)C1=N -11.3% [at 0.005 µM, 100% = signal doubled over neutral wells]
CCCn1c(C)cc(C)c(C#N)c1=O -11.7% [at 1.2 µM, 100% = signal doubled over neutral wells]
O=C(O)CC(CC(=O)Nc1ccc(C(=O)O)cc1)c1ccccc1 (configuration not stated) 11.8% [at 3.8 µM, 100% = signal doubled over neutral wells]
CCNc1nc(Oc2ccc(C#N)cc2)cc(C(F)(F)F)n1 -19% [at 0.135 µM, 100% = signal doubled over neutral wells]
O=S(=O)(NCc1ccccc1)c1ccc(-n2cccn2)cc1 32% [at 0.135 µM, 100% = signal doubled over neutral wells]
Cc1ccc2c(c1)N(C(C)C(=O)NCc1cccs1)C(=O)CO2 (configuration not stated) 15.9% [at 0.42 µM, 100% = signal doubled over neutral wells]
CN1CCCC1CCNC1C2CC3CC(C2)CC1C3 (configuration not stated) -20.8% [at 0.135 µM, 100% = signal doubled over neutral wells]
Cc1ccc(-n2nc3c(c2NC(=O)C2CC2)CS(=O)(=O)C3)cc1 -19.6% [at 0.005 µM, 100% = signal doubled over neutral wells]
CC(C)CN(C(=O)C1CCCCC1)C1CCS(=O)(=O)C1 (configuration not stated) -14.6% [at 3.8 µM, 100% = signal doubled over neutral wells]
CC1CCC(NC(=O)C2COc3ccccc3O2)CC1 (configuration not stated) -17.3% [at 0.135 µM, 100% = signal doubled over neutral wells]
O=C(O)C1Cc2c([nH]c3ccccc23)C(c2ccc3c(c2)OCO3)N1 (configuration not stated) 27.5% [at 0.015 µM, 100% = signal doubled over neutral wells]
CC(=O)N1CCN(c2nc(-c3cccs3)nc3ccccc23)CC1 40.4% [at 11 µM, 100% = signal doubled over neutral wells]
Cc1nn(-c2ccccc2)c2nc(C(F)F)cc(C(F)F)c12 13.6%
COc1ccc(-c2cnc(N)nc2-c2ccc(OC)cc2)cc1 20.9% [at 11 µM, 100% = signal doubled over neutral wells]
Cc1cccn2cc(CCNS(=O)(=O)c3cccs3)nc12 -22.2% [at 0.42 µM, 100% = signal doubled over neutral wells]
Cc1cc(OCC(O)CNC(C)c2ccccc2)ccc1C(C)C (configuration not stated) 327%
COc1ccccc1C(C)NS(=O)(=O)c1ccc(Cl)nc1 (configuration not stated) 15.6% [at 3.8 µM, 100% = signal doubled over neutral wells]
Cc1cn(CC(C)C)c(=O)n(-c2ccccc2)c1=O 12.2%
Cc1cccc2nc(-c3ccco3)c(Nc3ccccc3)n12 -25.5%
COc1ccc(-c2[nH]c3ccccc3c2SCCN)cc1 -28.1%
O=c1c(C(c2ccccc2)c2c(O)sc3ccccc3c2=O)c(O)sc2ccccc12 19.2%
COc1ccc(N2CC(C(=O)N3CCc4ccccc43)CC2=O)cc1 (configuration not stated) -12.5% [at 0.0016 µM, 100% = signal doubled over neutral wells]
CCCCc1[nH]c(=O)c(C#N)c2c1CCCC2 16.7%
Cc1c(OCC(=O)NCc2ccccn2)ccc2c3c(c(=O)oc12)CCCC3 27.3%
NNc1nc(-c2ccccc2)c2ccccc2n1 -19.6% [at 0.046 µM, 100% = signal doubled over neutral wells]
CCn1c(=O)[nH]c(=O)c2c(N)c(C(=O)c3cc(F)ccc3F)sc21 27.3%
COC(=O)N1CCCCC1c1cc(C(=O)NCc2ccc(Cl)c(Cl)c2)no1 (configuration not stated) -38.9%
CC(C)COc1ccc(Br)cc1CNC(C)(C)C -18.4% [at 11 µM, 100% = signal doubled over neutral wells]
COCCN1Cc2cccc(C(=O)NCc3ccccc3OC)c2C1=O -20% [at 0.0016 µM, 100% = signal doubled over neutral wells]
CSc1ccc(/C=N/N(C)S(=O)(=O)c2ccc(C)cc2)cc1 -22.1%
Cc1ccc(S(=O)(=O)/N=C2\CN(C)C(=O)N2C)cc1 -21.8% [at 3.8 µM, 100% = signal doubled over neutral wells]
CCCc1nc(-c2cc3cc(C)ccc3[nH]c2=O)no1 -13.2% [at 1.2 µM, 100% = signal doubled over neutral wells]
CCOC(=O)c1c(N)c(C#N)c2n1CCCC2 -17% [at 0.0016 µM, 100% = signal doubled over neutral wells]
O=C(O)c1c(NC(=O)N2CCOCC2)sc2c1CCCC2 -10.1% [at 0.0016 µM, 100% = signal doubled over neutral wells]
CCOc1ccc(C(=O)NCC(=O)OCCN2C(=O)c3ccccc3C2=O)cc1OCC -25.4% [at 0.135 µM, 100% = signal doubled over neutral wells]
O=S(=O)(NCC1CCCO1)c1ccc(Cl)nc1 (configuration not stated) -19.6% [at 3.8 µM, 100% = signal doubled over neutral wells]
CCCCNC(=O)C1(C)CCN1C(=O)c1cc2ccccc2s1 (configuration not stated) -22.6% [at 3.8 µM, 100% = signal doubled over neutral wells]
CC1(C(=O)N2CCCCC2)CCN1C(=O)C1(c2ccccc2)CC1 (configuration not stated) -16.5% [at 0.046 µM, 100% = signal doubled over neutral wells]
Cc1noc(C)c1S(=O)(=O)NC(=O)C1(C)CCN1C(=O)C1(c2ccc(Cl)cc2)CCC1 (configuration not stated) -18.9% [at 0.135 µM, 100% = signal doubled over neutral wells]
CCSc1ncnc2c(C#N)c3n(c12)CCCCC3 -11.2% [at 0.005 µM, 100% = signal doubled over neutral wells]
Cc1cc(=O)[nH]c2c1c(C)nn2C1CCCC1 -15.7% [at 1.2 µM, 100% = signal doubled over neutral wells]
CCCCOc1ccc(-c2nnn(CC(=O)c3c[nH]c4ccccc34)n2)cc1 -22.5%
CCN1CCN(c2ccc(S(=O)(=O)N3CCCCC3)cc2NC(=O)c2cc3ccccc3o2)CC1 -44.3%
Cc1cccc(C)c1NC(=O)C1c2ccccc2Oc2ccccc21 22.9%
CCCCOC(=O)c1cc(-c2ccc(/C=N/n3cnnc3)o2)ccc1Cl 9.8% [at 1.2 µM, 100% = signal doubled over neutral wells]
O=C(CNC(=O)c1ccco1)N/N=C/c1ccc(C(=O)O)cc1 52.9% [at 11 µM, 100% = signal doubled over neutral wells]
CC(=O)NC1C(=O)N(CCN2CCOCC2)c2ccc(Br)cc21 (configuration not stated) -15.1% [at 3.8 µM, 100% = signal doubled over neutral wells]
O=C(CCN1CCOCC1)c1ccc(N2CCCCC2)cc1 -35% [at 3.8 µM, 100% = signal doubled over neutral wells]
O=C(c1ccc2c(c1)OCO2)N1CCc2ccccc2C1 14.5%
CC(C)Oc1ccc(C(=O)CCN2CCOCC2)cc1 -16%
CC1(c2ccc(OC(F)F)cc2)NC(=O)N(CC(=O)Nc2cccc(S(N)(=O)=O)c2)C1=O (configuration not stated) -16.7%
C=CCN(CC=C)S(=O)(=O)c1ccc(C(=O)Nc2sc3c(c2C(N)=O)CCCCC3)cc1 -33.8% [at 3.8 µM, 100% = signal doubled over neutral wells]
C[C@H](O)[C@@H]1CN2CCc3ccc(-c4ccc5c(c4)OCO5)cc3[C@@H]2C[C@@H]1N(C)C(=O)c1cccc(Cl)c1 18.9% [at 0.42 µM, 100% = signal doubled over neutral wells]
CC(C(=O)N1CCC(C(N)=O)CC1)N(c1ccc(Oc2ccccc2)cc1)S(C)(=O)=O (configuration not stated) 28.2% [at 0.42 µM, 100% = signal doubled over neutral wells]
COc1ccc(CCNC(=O)CCc2ccccc2O)cc1OC -17.8% [at 0.005 µM, 100% = signal doubled over neutral wells]
COc1ccc(CCNC(=O)CCc2ccccc2)cc1OC -19.6% [at 0.42 µM, 100% = signal doubled over neutral wells]
CC(=O)NCCNC(=O)CNC(=O)c1ccc(Cl)cc1 -16.4% [at 0.0016 µM, 100% = signal doubled over neutral wells]
CCNc1nc(NC(C)CC)nc(ON=C(C)C)n1 (configuration not stated) 31.8%
COCCN(CCOC)Cc1cc(=O)oc2cc(C)c(C)cc12 -22.4% [at 0.046 µM, 100% = signal doubled over neutral wells]
COc1cccc2cc(-c3cc(=O)oc4cc(C)c(O)cc34)oc12 15.9% [at 3.8 µM, 100% = signal doubled over neutral wells]
O=C(NCCN1CCN(C(=O)c2ccccc2Cl)CC1)C(=O)NCc1ccccc1 23.3% [at 0.005 µM, 100% = signal doubled over neutral wells]
CC(O)c1nc2ccc(Cc3ccc4nc(C(C)O)[nH]c4c3)cc2[nH]1 (configuration not stated) -15% [at 0.0016 µM, 100% = signal doubled over neutral wells]
CCNc1nc(NC(C)C)nc(N(C)C#N)n1 18.9%
COc1ccc(/C=N/NC(=O)c2cc(-c3ccc4c(c3)OCO4)n[nH]2)cc1OC 26.5% [at 3.8 µM, 100% = signal doubled over neutral wells]
O=C(NN=C1CCCC1)c1cc(-c2ccccc2)n[nH]1 -11.9% [at 1.2 µM, 100% = signal doubled over neutral wells]
